High-throughput results as filed in PubChem.
D1 allo mod: D1 CRE-luciferase signal change, two-sided – cell-based, HEK293 D1, dopamine EC30, D1 allosteric modulator project, primary screen; D(1A) dopamine receptor (Homo sapiens), P21728; dopamine EC30 potentiation; actives deviate in either direction; B-score at 10 µM; 58,000 compounds, 5.9% hits;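 active = luminescence count or its row- and column-corrected plate score outside the 99.7% band of the plate's sample wells, on either side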
Target sequence (P21728 whole entry, looked up): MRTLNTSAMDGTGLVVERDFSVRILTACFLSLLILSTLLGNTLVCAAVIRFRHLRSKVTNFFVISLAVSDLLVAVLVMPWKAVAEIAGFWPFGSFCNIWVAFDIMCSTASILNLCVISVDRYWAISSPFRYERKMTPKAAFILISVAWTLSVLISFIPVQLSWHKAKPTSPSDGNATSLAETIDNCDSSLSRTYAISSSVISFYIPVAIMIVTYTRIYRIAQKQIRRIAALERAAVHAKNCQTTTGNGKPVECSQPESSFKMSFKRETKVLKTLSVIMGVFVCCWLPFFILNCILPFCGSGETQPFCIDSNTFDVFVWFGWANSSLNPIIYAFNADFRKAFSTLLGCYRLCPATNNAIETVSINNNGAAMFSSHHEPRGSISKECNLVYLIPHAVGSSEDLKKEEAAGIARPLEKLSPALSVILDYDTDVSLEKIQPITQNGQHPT
BAP1 inh: inhibitors of BAP1 deubiquitinase, primary screen, biochemical, Ub-AMC fluorescence, kinetic | Ubiquitin carboxyl-terminal hydrolase BAP1 (Homo sapiens), Q92560 | AID 436, 2006 | calls only at 20 µM | 72,000 compounds, 0.48% hits | recombinant BAP1, Ub-AMC hydrolysis fluorescence kinetic; hits give low values;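 active = activity remaining at or below 50% of control, provided the compound also passes the data quality filters; inactive = the rest, including low values that fail the filters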;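 note: 100% = DMSO wells rate and 0% = substrate alone blank rate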
hDAT+cocaine: changed hDAT dopamine uptake under cocaine IC80, either direction, primary screen, cocaine antagonist project, cell-based, LLC-PK1 hDAT, [14C]-dopamine uptake, MLSMR. LLC-PK1 hDAT cells, [14C]-dopamine uptake with cocaine IC80; actives deviate in either direction. B-score at 10 µM. 110,000 compounds, 1.3% hits. AID 449768, 2010;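 active = Z score or B-score, a plate-position-corrected score, falls beyond the plate's 99.7% confidence bounds, in either direction; inactive = both scores lie inside the 99.7% bounds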;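 note: scored against the spread of the other compound wells on the same plate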
An asterisk follows results filed as active. This excerpt belongs to a sample that is enriched for hits.

For CCOC(=O)c1c(NC(=O)C2CCCCC2)sc(C(=O)Nc2ccccc2F)c1C the results were BAP1 inh inactive.
CC(C)C1COC(c2cccc3ccccc23)=N1 (stereo not drawn) was read as hDAT+cocaine 3*.
`NC(=O)CSc1nnc(-c2cccs2)n1-c1ccccc1` gave hDAT+cocaine -0.0082.
For C/C(Cl)=C/Cn1c(NCCN(C)C)nc2c1c(=O)n(C)c(=O)n2C the results were D1 allo mod 1.3, BAP1 inh inactive and hDAT+cocaine -0.04.
For CCCC(=O)Nc1ccc(-c2nc3cc(C)c(C)cc3o2)c(O)c1 the results were D1 allo mod 0.27 and hDAT+cocaine -1.1.
For CC1=C(C(=O)OCCC(C)C)C(c2cc3c(cc2Br)OCO3)NC(=O)N1 (stereo not drawn) the results were BAP1 inh inactive.
Screening O=c1[nH]c2cc3c(cc2cc1CN(Cc1cccs1)Cc1nnnn1Cc1ccco1)OCCO3 returned D1 allo mod 2.3, BAP1 inh inactive and hDAT+cocaine 2.8.
CCOC(=O)C1CCCN(C(=O)c2cnn3c(C(F)(F)F)cc(-c4ccccc4)nc23)C1 (stereo not drawn) was read as D1 allo mod -1.3, BAP1 inh inactive and hDAT+cocaine -0.019.
CCOc1ccc(S(=O)(=O)NCc2ccncc2)cc1 was read as hDAT+cocaine -2.7*.
`Cc1cc(C)c2nc(N3CCN(C)CC3)c(C#N)cc2c1` gave D1 allo mod -0.64, BAP1 inh inactive and hDAT+cocaine 1.3.
Screening O=C1c2ccccc2C(=O)N1CCc1c[nH]c2ccc(OC(=O)C34CC5CC(CC(C5)C3)C4)cc12 returned BAP1 inh inactive.
For CC(NC(=O)Nc1nnc(C(F)(F)F)s1)(C(F)(F)F)C(F)(F)F the results were D1 allo mod -3.6, BAP1 inh inactive and hDAT+cocaine -0.039.
`CCC1CCCCN1CC(=O)Nc1cc(C)nn1-c1nc(C)cc(C)n1` (stereo not drawn) gave D1 allo mod 0.64, BAP1 inh inactive and hDAT+cocaine 0.26.
For CCCCCc1cc(=O)oc2c(C(CCN3CCCC(C)C3)c3cc(OC)c(OC)c(OC)c3)c(OC)cc(OC)c12 (stereo not drawn) the results were hDAT+cocaine -2.9*.
`COc1ccc(-c2nnc(CSc3nc4ccccc4c(=O)n3CC3CCCO3)o2)cc1OC` (stereo not drawn) gave D1 allo mod 11* and BAP1 inh inactive.
For CCCC(=O)Nc1ccc2oc(-c3ccc(OC)c(Br)c3)nc2c1 the results were D1 allo mod -2.6* and hDAT+cocaine -0.013.
Screening Nc1cccc(N)c1NC(=O)c1ccccc1 returned BAP1 inh inactive.
For O=C(CSc1nc(Nc2ccccc2)nc(N2CCOCC2)n1)N1CCc2ccccc21 the results were D1 allo mod 1.2 and hDAT+cocaine -1.1.
For Cc1ccc(S(=O)(=O)NC(CC(=O)O)c2ccccc2)c(C)c1 (stereo not drawn) the results were D1 allo mod -0.2, BAP1 inh inactive and hDAT+cocaine -0.29.
`Cc1ccc(-c2[nH]nc3c2C(c2cccnc2)C(C#N)=C(N)O3)cc1` (stereo not drawn) gave D1 allo mod 14*, BAP1 inh inactive and hDAT+cocaine 0.0096.
Screening Cc1ccc(NC2=C(N3CCCCC3)C(=O)c3ccccc3C2=O)cc1 returned hDAT+cocaine 0.49.
CCCNc1nc(N2CCOCC2)nc(N2CCOCC2)n1 was read as D1 allo mod 0.98, BAP1 inh inactive and hDAT+cocaine 0.12.
`CC12CCC(=O)N1c1c(sc3nc(N4CCOCC4)c4c(c13)CCCC4)C(=O)N2` (stereo not drawn) gave BAP1 inh inactive and hDAT+cocaine 3.2*.
CN(C)CCSc1nc2ccccc2n1Cc1ccccc1 was read as BAP1 inh inactive.
COc1ccc(N=C2NN=C(c3ccc4c(c3)OCCO4)CS2)cc1 was read as hDAT+cocaine 3.1*.
`CCOC(=O)C1=C(C)N(C)C(=S)NC1c1ccc(OC(=O)c2ccccc2)cc1` (stereo not drawn) gave BAP1 inh inactive.
`CCSC1=NC(C)(C)C=C(C)N1` gave hDAT+cocaine 0.94.
`COc1ccccc1OCCSc1nc2ccccc2c(=O)[nH]1` gave D1 allo mod 0.22, BAP1 inh inactive and hDAT+cocaine 0.0035.
Screening CC(NC(=O)Cn1ccsc1=N)C12CC3CC(CC(C3)C1)C2 (stereo not drawn) returned D1 allo mod 0.2, BAP1 inh inactive and hDAT+cocaine -6.3*.
Screening Nc1nc(-c2ccccc2)cc(C(F)(F)F)n1 returned D1 allo mod 27*, BAP1 inh inactive and hDAT+cocaine 0.083.
`O=[N+]([O-])c1ccc(-n2nc(-c3ccco3)cc2-c2ccccc2)cc1` gave BAP1 inh inactive.
Cc1cn(C(=O)c2cccc(Br)c2)c(C)n1 was read as D1 allo mod 8*, BAP1 inh inactive and hDAT+cocaine -0.76.
Screening Cc1ccc(Cn2nnc3c(=O)[nH]c(C4CCN(S(=O)(=O)c5ccc(F)cc5)CC4)nc32)cc1 returned D1 allo mod 0.0021.
`CCCOC(=O)c1ccc(OCC(O)Cn2c(C)nc3ccccc32)cc1` (stereo not drawn) gave D1 allo mod -3.2*, BAP1 inh inactive and hDAT+cocaine -0.15.
Cc1ccc(C(=O)CSc2nc3sc(C)c(C)c3c(=O)[nH]2)cc1C was read as BAP1 inh inactive.
`Cc1ccc(-n2nc(C)cc2N)cc1` gave BAP1 inh inactive.
Cc1ccccc1-n1c(SCC(N)=O)nc2sc(-c3ccccc3)cc2c1=O was read as hDAT+cocaine 3*.
For CC(C)OC(=O)c1ccc(NC(=O)c2ccco2)cc1 the results were hDAT+cocaine 1.3.
`CC1=C(C(=O)OCC(C)C)C(c2cccc(Cl)c2)NC(=O)N1` (stereo not drawn) gave BAP1 inh inactive.
Screening CCc1ccc(NC(=O)COc2ccc(C(C)C)cc2)cc1 returned BAP1 inh inactive.
Screening Cc1ccc(NC(=O)CSc2nnc(CSc3nc(C)cc(C)n3)n2Cc2ccco2)c(C)c1 returned D1 allo mod 1.3, BAP1 inh inactive and hDAT+cocaine 2.7*.
`CC(C)CC1C(C#N)=C(N)Oc2n[nH]c(-c3ccccc3)c21` (stereo not drawn) gave hDAT+cocaine -0.01.
`Cc1ccc(-c2noc(COc3ccc4c(c3)OCO4)n2)cc1` gave hDAT+cocaine -0.7.
`CCOc1ccc(C2C(C#N)=C(N)Oc3n[nH]c(C)c32)cc1OC(=O)C1CC1` (stereo not drawn) gave D1 allo mod -0.62, BAP1 inh inactive and hDAT+cocaine -1.1.
COc1ccccc1C(=O)Nc1cccc(Cl)c1 was read as BAP1 inh inactive.
For OCCN(CCO)c1ncnc2c1sc1nc(N3CCOCC3)c3c(c12)CCCC3 the results were BAP1 inh inactive and hDAT+cocaine 4.1*.
CC(C)(C)n1nc2c(c1NC(=O)c1cccc(C(F)(F)F)c1)CSC2 was read as BAP1 inh inactive.
